Screening results from PubChem BioAssay.
NALP3 yeast inh: NALP3 inhibition in yeast; Yeast reconstituted NLRP3/ASC/caspase-1, beta-gal luminescence, 24 h; inhibition, % at 10 µM; 0.39% of 330,000 active;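 active means inhibition of 50% or more; inactive means inhibition below 50%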;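 further: plate controls were induced DMSO wells for no effect and uninduced yeast grown without galactose for full effect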
PfHsp90 set2: reduces growth (ATP signal) of yeast expressing P. falciparum Hsp90. S. cerevisiae expressing PfHsp90, BacTiter-Glo ATP, 48 h; yeast lacking PDR1 and PDR3 efflux regulators. inhibition, % at 9.4 µM. 0.32% of 310,000 active. AID 504621;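 active means every replicate shows inhibition above about 80%, whatever the replicate mean, limit read from the data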;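 further: 0% = DMSO neutral controls and 100% = 20 µM radicicol positive controls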
tim10-1 inh: inhibits growth of tim10-1 mutant yeast | S. cerevisiae tim10-1 ts strain growth, BacTiter-Glo, 24 h | inhibition, % at 20 µM | AID 463190 | 2.2% of 330,000 active;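 active means inhibition of at least 40%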;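 further: mutant grown at 25 °C; 0% = DMSO wells with yeast and 100% = wells holding no yeast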
tim23-1 inh: tim23-1 yeast growth inhibition | S. cerevisiae tim23-1 growth, BacTiter-Glo luminescence, 24 h | inhibition, % at 20 µM | 1.3% of 330,000 active | AID 463212;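 active means growth inhibition of the mutant yeast at or above 50%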;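 further: temperature-sensitive mutant grown at 25 °C; plate controls were DMSO-treated mutant yeast for no effect and medium wells lacking yeast for full effect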
TIM10 inh: inhibits growth of TIM10 yeast strain; S. cerevisiae TIM10 strain growth, BacTiter-Glo luminescence, 24 h; inhibition, % at 10 µM; 1.4% of 330,000 active;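 active means inhibition of 40% or more at the single tested concentration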;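 further: wild-type TIM10 isogenic control strain grown at permissive 25 °C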
tim23-1 conf: tim23-1 yeast growth inhibition, confirmed; AID 463218; inhibition, % at 20 µM; shares compounds with tim23-1 inh; 83% of 4,400 active; S. cerevisiae tim23-1 growth, BacTiter-Glo luminescence, 24 h;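 active means inhibition above about 39% in either of two replicate wells at 20 µM, limit read from the data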;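 further: temperature-sensitive tim23-1 mutant grown at 25 °C; 0% = DMSO wells with yeast and 100% = medium wells without yeast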
An asterisk follows results filed as active; / = no result shown. An excerpt weighted towards active compounds, which were near 3.7% of everything screened.

SMILES	NALP3 yeast inh	PfHsp90 set2	tim10-1 inh	tim23-1 inh	TIM10 inh	tim23-1 conf
Cn1c(N2CCOCC2)nc2c1c(=O)n(Cc1ccc(Cl)cc1)c(=O)n2C	28	13	-41	22	-26	/
O=C(Oc1ccc(-c2nnco2)cc1)c1ccco1	12	12	21	15	8	/
Cc1ccc(S(=O)(=O)NCc2ccccc2)cc1	3	-6	27	27	9	/
Cc1ccc(C(=O)C(C)OC(=O)c2cc3cc([N+](=O)[O-])ccc3oc2=O)cc1 (stereo not drawn)	13	21	-18	72*	2	55*
COc1ccc(/C=C/C(=O)c2c(C)nc3ccccn23)cc1	-2	/	23	22	17	/
Cc1cc(C)n(-c2nc3ccccc3c(=O)n2OCc2ccc(Cl)cc2)n1	11	/	29	52*	15	51*
COc1cccc(Oc2cncnc2-c2ccc(OC)cc2O)c1	15	13	-31	5	11	/
Cc1ccc(OCCN2C(=O)C(=O)c3cc(C)ccc32)cc1	7	-9	17	57*	22	53*
CCc1ccc2c(c1)/C(=C/C(=O)c1cccs1)C(=O)N2	35	124*	2	54*	33	-101
Cn1cc(Cl)nc1C(O)c1ccccc1 (stereo not drawn)	7	-31	12	16	-15	/
COc1cc(/C=C(\C#N)c2nc3ccccc3[nH]2)ccc1Oc1ccc([N+](=O)[O-])cn1	29	0	11	58*	29	36
O=C(NC(=S)Nc1ccc(Br)cc1)C1CCC1	34	3	27	57*	10	34
Cc1ccc(C)c(-c2csc(N/N=C/c3ccco3)n2)c1	33	15	30	56*	18	39*
COC(=O)c1c(NC(NC(=O)C(C)(C)C)C(Cl)(Cl)Cl)sc2c1CCC2 (stereo not drawn)	8	-8	36	26	31	/
CN1CCc2nc3sc(C(=O)C45CC6CC(CC(C6)C4)C5)c(N)c3cc2C1	16	129*	4	90*	11	85*
C(=N\Nc1nc2ccccc2s1)/c1cccs1	11	-26	0	59*	18	38
O=C(c1cn(-c2ccccc2)nc1-c1cccs1)N1CCN(c2ccccn2)CC1	5	-28	29	31	23	/
Cc1c(CCOC(=O)C23CC4CC(CC(C)(C4)C2)C3)sc[n+]1CC(=O)c1ccccc1	19	-28	5	62*	18	18
CC[C@@]1(c2ccccc2OC)ON(c2ccccc2C(F)(F)F)C1=O	11	-10	5	57*	34	51*
N#C/C(=C\c1ccc(OCc2ccccc2)cc1)C(N)=O	13	9	34	63*	6	52*
Cc1ccccc1Oc1ccc(Oc2ccccc2C)nn1	16	-1	5	21	2	/
Cc1ccc(CN2CCN(/N=C/c3cc(Br)cc(Br)c3O)CC2)cc1	26	22	25	59*	12	59*
COc1ccccc1N1CCN(C(=O)c2ccc(-c3ccc(Cl)cc3)o2)CC1	22	/	37	52*	36	48*
O=C1CN(S(=O)(=O)c2cc(Br)ccc2Br)CCN1	12	6	-8	-9	0	/
Cn1c(=O)[nH]c(=O)c2c1nc(Sc1nc3ccccc3s1)n2Cc1ccccc1	17	-5	1	-4	6	/
SMILES	NALP3 yeast inh	PfHsp90 set2	tim10-1 inh	tim23-1 inh	TIM10 inh	tim23-1 conf
Cc1cc(C)c(C(CC(=O)c2cccs2)C(C#N)C#N)c(C)c1 (stereo not drawn)	10	19	31	52*	29	37
CCCCSC1=C(C#N)C(c2ccccc2C)CC(=O)N1 (stereo not drawn)	-11	13	25	51*	6	52*
COc1ccc(C(=O)NC2CCN(CC(=O)N3CCCCC3)CC2)cc1	-17	-8	-5	3	-14	/
Cc1cc2cc(CN(CC3CCCO3)C(=S)Nc3ccccc3)c(=O)[nH]c2cc1C (stereo not drawn)	13	-33	18	55*	32	50*
CCN1CCCC1CNC(=O)c1cc2c(C)nc3ccccc3c2o1 (stereo not drawn)	0	12	6	24	3	/
Nc1cc([N+](=O)[O-])ccc1OCc1ccccc1	/	9	/	/	/	/
N=c1sccn1CC(=O)Nc1cc(Cl)ccc1Oc1ccccc1	-1	3	15	66*	22	22
CCOc1ccc(N(CC(=O)NCc2ccccc2Cl)S(=O)(=O)c2c(C)noc2C)cc1	8	-1	5	9	8	/
O=C(CCl)Nc1cccc(Oc2ccccc2)c1	-25	-11	14	52*	14	33
O=C1C=C(NNC(=O)c2cccnc2)CC(c2ccco2)C1 (stereo not drawn)	25	2	10	2	5	/
c1ccc(Oc2nc(N3CCOCC3)nc(N3CCOCC3)n2)cc1	23	-8	19	26	7	/
CN(C)CCN(C(=O)c1ccc(S(=O)(=O)N2CCCC2)cc1)c1nc2ccc(Br)cc2s1	12	-28	16	16	15	/
O=C1c2ccccc2C(=O)N1c1nc(-c2cccs2)cs1	34	-6	25	77*	25	41*
O=C(Nc1ccc(C(=O)NCc2ccc(F)cc2)cc1)C1=CSCCO1	11	4	30	27	1	/
CCOc1ccccc1C=NNC(=O)C(=O)NN=Cc1ccccc1OCC	/	-1	/	/	/	/
CCCCC(=O)Nc1ccc(NC(=O)c2cccs2)cn1	20	1	-16	51*	-11	43*
CC(=O)Oc1c(S(=O)(=O)c2ccc(C)cc2)c(C)nn1C(C)(C)C	20	-32	34	52*	23	39
CC(C)(C)c1ccc(/C=C(\C#N)C(=O)Nc2ccccn2)cc1	27	14	29	55*	38	61*
CN(C)S(=O)(=O)c1ccc(C(=O)OCn2nnc3ccccc3c2=O)cc1	9	-1	5	54*	-11	32
CCO/N=C(\N)c1[nH]ncc1Br	17	10	8	9	9	/
Cc1nc(-c2ccc(NC(=O)C3CC3)cc2)cs1	21	23	-7	54*	18	40*
C=CCNC(=O)c1n[nH]c2c1CC(C(C)(C)CC)CC2 (stereo not drawn)	12	-2	36	53*	21	56*
Brc1ccc2oc(-c3ccn[nH]3)cc2c1	21	/	34	65*	17	48*
COc1ccc(-c2sc3ccccc3c2-c2ccc(OCCN3CCCCC3)cc2)cc1	11	23	-55	18	-2	/
Cc1cccc(N2CCN(C(=O)C3(S(=O)(=O)c4ccc(Cl)cc4)CC3)CC2)c1C	-16	-6	-28	-5	-2	/
OCc1cn(-c2ccccc2)nc1-c1ccc(Br)cc1	25	-14	-7	67*	-3	28
